Experimental data reported in PubChem BioAssay AID1822 (The Scripps Research Institute Molecular Screening Center, 2009).
Out of some 290,000 compounds screened, about 3,500 (1.2%) were called active. This excerpt belongs to a sample that is enriched for actives. A number with no mark means an inactive call.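 Rule for the calls: active = inhibition above the campaign mean inhibition over all tested compounds plus 3 SD (cut at about 28% in these data); inactive = the rest.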

These molecules were tested on M18 aspartyl aminopeptidase (Plasmodium falciparum 3D7) (assay: inhibition of P. falciparum M18 aminopeptidase – biochemical, QFRET, recombinant enzyme, primary screen (AID 1822;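 note: 0% = plate median of test compound wells and 100% = 2 mM ZnCl2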)). Details: recombinant PfM18AAP, H-Glu-NHMec fluorogenic cleavage; at 7.35 µM; active compounds read high.

In order of falling inhibition:
1. O=C(CSc1ncn[nH]1)N/N=C/c1ccc(F)cc1  21.1%
2. COc1cccc(/C=N/Nc2ccc(Cl)nn2)c1  18.6%
3. O=C(c1cccc(-n2cccc2)c1)N1CCN(S(=O)(=O)c2ccc(F)cc2)CC1  14.4%
4. Cc1ccc(S(=O)(=O)NNC(=O)/C=C/c2cccc(F)c2)cc1  12.8%
5. CCCCN(Cc1ccccc1)C(=O)C1CCN(Cc2sccc2C)CC1  10.9%
6. CCOc1ccc(/C=N/Nc2nncc(-c3ccccc3)n2)cc1OC  8.38%
7. O=c1c(/C=N/O)coc2ccc(Cl)cc12  8.13%
8. CN(Cc1ccccc1)C(=O)CSc1nc2ccccc2[nH]1  7.79%
9. Cc1ccc(-n2c(C)cc(/C=N/Nc3ccc([N+](=O)[O-])cn3)c2C)c(C)c1  7.66%
10. Cc1cc(/C=C2\SC(=O)N(C)C2=O)c(C)n1-c1cccc(C(=O)O)c1  7.23%
11. CC1Cc2cc(/C(O)=C3\C(=O)C(=O)N(Cc4cccnc4)C3c3ccccc3F)ccc2O1 (stereo not drawn)  7.22%
12. Nc1nnn(CC(=O)N/N=C/c2ccc(O)cc2)n1  7.09%
13. Cc1cccn2c(=O)c3cc(C(=O)NCCN4CCOCC4)c(=N)n(Cc4cccnc4)c3nc12  7.09%
14. Cc1ccc2occ(/C=N/NC(=O)c3ccccc3C)c(=O)c2c1  6.11%
15. O=C(CSc1ncn[nH]1)NCc1ccc2c(c1)OCO2  5.91%
16. O=C(NC(=S)N1CCCCC1c1cccnc1)c1ccccc1 (stereo not drawn)  4.53%
17. CCC(C)C(=O)Nc1ccccc1N1CCN(c2ccc(F)cc2)CC1 (stereo not drawn)  4%
18. O=c1c2ccccc2nc(N/N=C/c2ccccc2)n1O  3.06%
19. COc1ccc(CNC(=O)c2c[nH]c3c(OC)cc(OC)cc3c2=O)cc1  2.86%
20. O=C(c1cccs1)N(Cc1cc2ccccc2[nH]c1=O)CC1CCCO1 (stereo not drawn)  2.59%
21. Cc1ccsc1/C=N/n1c(=S)[nH]nc(C)c1=O  2.51%
22. O=C(Nc1ccc(C(=O)NCc2ccccc2Cl)cc1)C1=CSCCO1  2.51%
23. C[C@H](C(=O)CC(=O)OC(C)(C)C)[C@H](O)c1ccc(C(F)(F)F)cc1  2.4%
24. CC(C)(C)N(Cc1ccccc1)C(=O)c1ccncc1  2.34%
25. COc1cc(/C=N/O)ccc1OCc1ccc([N+](=O)[O-])cc1  2.23%
26. O=S(=O)(c1ccc(Cl)cc1)c1nc(-c2ccccc2F)oc1NCCN1CCOCC1  1.96%
27. COc1ccc(NS(=O)(=O)c2cc(C(=O)Nc3ccccc3C(=O)O)ccc2C)cc1  1.9%
28. NC(=O)N/N=C\c1cccs1  1.75%
29. Cc1ccsc1/C=N/NC(=O)Cc1cc(=O)[nH][nH]1  1.38%
30. Cc1nc(Cl)cc(N/N=C/c2ccccc2)n1  1.31%
31. O=c1cc(Cl)c2ccccc2n1-c1ccccc1  1.05%
32. Cc1nnc(N/N=C/c2cccs2)[nH]c1=O  0.78%
33. Cc1c(/C=N\NC(=O)c2cc3ccccc3o2)c2ccccc2n1C  0.69%
34. Cc1ccc(OCC(=O)Nc2ccc(C(=O)O)cc2NC(=O)COc2ccc(C)c(C)c2)cc1C  0.26%
35. CSc1ccc(S(=O)(=O)N2CCC(C(=O)NCCc3ccccc3)CC2)cc1  0.01%
36. Cc1ccc2c(c1)c1ncnc(N3CCc4ccccc4C3)c1n2C  -0.51%
37. Oc1c(Br)cccc1/C=N/Nc1c(F)c(F)c(F)c(F)c1F  -1.11%
38. CCc1ccc(NC(=O)N2CCc3ccccc3C2)cc1  -1.34%
39. CC(C)c1ccc(NC(=O)[C@@H](NC(=O)N2CC(=O)Nc3ccccc32)C(C)C)cc1  -1.48%
40. O=C(NCc1ccncc1)C1CCN(C(=O)c2cccc(Cl)c2)CC1  -1.77%
41. CCn1nc(C)c(CNC(=O)C2CCC(=O)N(Cc3cccc(F)c3)C2)c1C (stereo not drawn)  -1.99%
42. Cc1c(C)c(C)c2[nH]c(=S)[nH]c2c1C  -2.04%
43. CC(=O)c1c(C)n(-c2ccc(C)cc2)c2ccc(O)cc12  -3.09%
44. COCCNC(=O)C1CCN(C(=O)C2CC(=O)N(c3ccc(C)cc3)C2)CC1 (stereo not drawn)  -4.37%
45. CN(C(=O)CSc1nnc(-c2n[nH]c3ccccc23)o1)c1ccccc1  -5.28%
46. OCCNc1nc2ccccc2n1-c1ncnc2sc3c(c12)CCC3  -6.82%
47. Cc1cc(C)nc(N/N=C/c2c(C)oc3ccccc23)n1  -6.94%
48. O=C(C1CCCO1)N1CCN(S(=O)(=O)c2ccc(Br)cc2)CC1 (stereo not drawn)  -7.44%
49. O=C(N/N=C/c1c[nH]c2ccccc12)c1cc2ccccc2o1  -7.84%
50. COc1ccccc1C(=O)N(C1=NC(C)CS1)c1ccc(Cl)cc1 (stereo not drawn)  -8.55%
51. COCCn1c(SCc2nnc(-c3ccc(OC)c(OC)c3)o2)nc2sc3c(c2c1=O)CCC3  -13.2%
52. CC(C)OCCCNC(=O)CN1C(=O)/C(=C/c2ccccc2F)Oc2ccccc21  -19.2%

In the case of Cc1cc2c(C)nc(N/N=C/c3ccccc3)nc2o1, the inhibition is reported as 37.1% (active).
ClC1(Cl)CC1CSc1ncn[nH]1 (stereo not drawn) was tested, and the inhibition was 34.4% (active).
Oc1cccc(/C=N/Nc2ccc(Cl)nn2)c1O was tested, and the inhibition was 60.9% (active).
With Cc1ccsc1/C=N/Nc1ccc(Cl)nn1 the inhibition was 38.9% (active).
With Clc1ccc(N/N=C/c2cccs2)nn1 the inhibition was 31.6% (active).
With CC(C)(C)c1nnc(N/N=C/c2ccc(O)cc2)n(N)c1=O the inhibition was 44.5% (active).
In the case of O=c1[nH]c(=S)[nH]c2[nH]c(=S)[nH]c12, the inhibition is reported as 43.7% (active).
In the case of NC(=S)N/N=C/c1coc2cc(Cl)ccc2c1=O, the inhibition is reported as 50.2% (active).
O=C(N/N=C/c1coc2ccccc2c1=O)c1cc2ccccc2o1 was tested, and the inhibition was 36.8% (active).
With Cc1cc(/C=N/Nc2ccc([N+](=O)[O-])cn2)c(C)n1-c1cccc(C(=O)O)c1 the inhibition was 50.7% (active).
COc1cc(/C=N\Nc2ccc([N+](=O)[O-])cn2)ccc1OCC(=O)O was tested, and the inhibition was 43.1% (active).
